Cl transport mod: KCC2 cotransporter modulators, thallium flux, primary screen, cell-based, HEK293 KCC2, FluoZin-2 fluorescence, MLSMR; Solute carrier family 12 member 5 (Homo sapiens), Q9H2X9; KCC2 cells, thallium flux FluoZin-2 fluorescence; B-score of Tl+ flux slope (higher = more flux/activation; lower = inhibition) at 10 µM; 190,000 tested, 2.2% active;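 active = thallium flux slope and its plate-corrected score both differing from the plate sample mean at a set confidence after two filtering rounds, in either direction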;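 note: slope of fluorescence scaled to starting intensity during 10 to 20 s after thallium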
S1P4 ag: S1P4 receptor agonists, primary screen, cell-based | Sphingosine 1-phosphate receptor 4 (Homo sapiens), O95977 | S1P4-expressing cell line, agonist reporter assay | activation, % at 4.98 µM | 220,000 tested, 0.35% active; in the data active = activation above about 11%;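 note: 0% = DMSO vehicle and 100% = reference agonist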
Target sequence (O95977 whole entry, looked up): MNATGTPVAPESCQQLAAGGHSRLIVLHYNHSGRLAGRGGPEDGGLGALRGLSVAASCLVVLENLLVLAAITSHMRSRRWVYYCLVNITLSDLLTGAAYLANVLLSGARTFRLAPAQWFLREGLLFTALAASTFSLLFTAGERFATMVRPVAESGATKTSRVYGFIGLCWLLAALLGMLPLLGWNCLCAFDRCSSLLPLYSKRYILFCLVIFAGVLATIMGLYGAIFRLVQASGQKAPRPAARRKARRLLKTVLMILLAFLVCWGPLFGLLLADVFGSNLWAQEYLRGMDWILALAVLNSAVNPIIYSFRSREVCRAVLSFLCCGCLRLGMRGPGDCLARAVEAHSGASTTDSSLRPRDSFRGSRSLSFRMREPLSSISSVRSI
ROMK primary: ROMK potassium channel modulators, primary screen, cell-based, thallium flux, MLSMR library. Tet-inducible ROMK, thallium flux fluorescence; actives lie on both sides. B-score at 10 µM. 130,000 tested, 2% active;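 active = signal ratio slope over the read window, or its plate-corrected B-score, at least 3 SD from the plate mean, either direction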;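 note: B-score of the F/F0 ratio slope over 7 to 12 s after thallium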
RAM inhibit: inhibitors of the yeast RAM network, primary screen, dse1pr::URA3 reporter, 5-FOA selection | S. cerevisiae dse1pr::URA3 reporter, 5-FOA growth OD615, 2 d; analog-sensitive cbk1-as2 kinase mutant strain | inhibition, % at 50 µM | 190,000 tested, 1.8% active | AID 868, 2007;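 active = inhibition above a set limit, 3 SD over mean compound inhibition, cut at about 8.4% in these data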;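 note: 0% = DMSO-only wells with no growth and 100% = 10 µM 1-NA-PP1 full growth; inhibition rescues growth on 5-FOA so higher OD means more RAM inhibition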
S1P3 antagonist: S1P3 receptor antagonists, primary screen, cell-based; Sphingosine 1-phosphate receptor 3 (Homo sapiens), Q99500; CHO S1P3 NFAT-BLA reporter, FRET fluorescence, antagonist mode; inhibition, % at 4.98 µM; 170,000 tested, 0.27% active; AID 485, 2006;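 active = inhibition above the plate cutoff, the mean inhibition of test wells on that plate plus 3 SD, cut at about 28% in these data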;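 note: cells challenged with S1P at its EC80 of 0.8 µM; blue over green emission ratio from cleaved BLA substrate after 4 h stimulation; 0% = S1P-stimulated wells and 100% = unstimulated DMSO-only wells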
Target sequence (Q99500 whole entry, looked up): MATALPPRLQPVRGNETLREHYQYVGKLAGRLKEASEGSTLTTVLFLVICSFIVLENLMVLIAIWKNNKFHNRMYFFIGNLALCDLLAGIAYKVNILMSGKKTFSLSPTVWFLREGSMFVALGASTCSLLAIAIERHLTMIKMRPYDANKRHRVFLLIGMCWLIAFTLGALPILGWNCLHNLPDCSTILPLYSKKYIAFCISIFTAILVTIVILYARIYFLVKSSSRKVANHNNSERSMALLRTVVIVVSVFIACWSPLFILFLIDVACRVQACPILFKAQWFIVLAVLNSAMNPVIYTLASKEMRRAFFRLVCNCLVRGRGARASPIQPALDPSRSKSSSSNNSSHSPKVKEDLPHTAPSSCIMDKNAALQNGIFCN
S1P4 antagonist: S1P4 receptor antagonists, primary screen, cell-based; Sphingosine 1-phosphate receptor 4 (Homo sapiens), O95977; S1P4-expressing cells, antagonist mode, reporter read-out; inhibition, % at 4.98 µM; 220,000 tested, 0.26% active; AID 1510, 2009; in the data active = inhibition above about 29%;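 note: 0% = wells stimulated with agonist and 100% = vehicle wells without agonist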
KCC2 sec1: KCC2 modulators in sodium-free buffer, confirmation, cell-based, HEK293 KCC2, thallium flux, secondary assay. 3,700 tested, 15% active. shares compounds with Cl transport mod. normalised thallium flux (F/F0 slope) at 10 µM. FluoZin2 fluorescence; stronger effect = higher value. AID 1713, 2009;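 active = thallium flux slope above the same plate's solvent-only control mean plus 3 SD; inconclusive = the two replicate wells disagree; inactive = no significant difference from solvent-only control wells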
KCC2 bumet counter: thallium flux persisting under bumetanide in KCC2 cells, confirmation, counter-screen for KCC2 modulator project, cell-based, HEK293 KCC2, FluoZin2, secondary assay 3; shares compounds with Cl transport mod; HEK293-KCC2 + bumetanide/ouabain; stronger effect = higher value; normalized thallium flux at 10 µM; 3,700 tested, 49% active;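 active = thallium entry rate above the same plate's blocked-transporter control wells by more than 3 SD; inconclusive = the two repeat wells disagree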;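 note: raw slope of fluorescence over initial fluorescence between 10 and 20 s after thallium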
KCC2 sec2: KCC2 modulators without ouabain present, confirmation, cell-based, HEK293 KCC2, thallium flux, FluoZin2, secondary assay 2; shares compounds with Cl transport mod; thallium flux FluoZin2 fluorescence; actives lie on both sides; F/F0 rise rate, 10–20 s post-thallium; normalized thallium flux at 10 µM; 3,700 tested, 23% active; AID 1715, 2009;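 active = thallium flux slope more than 3 SD above or below the plate's solvent-only control mean, mostly below; inconclusive = the two repeat wells disagreed; inactive = no significant shift from solvent-only controls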;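 note: raw slope with 0.1% DMSO as baseline and bumetanide as block control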
HEK293 Tl flux: thallium flux modulation in parental HEK cells, confirmation, counter-screen for KCC2 modulator project, cell-based, counterscreen 1; HEK293 parental cells, thallium flux FluoZin2, ouabain; baseline-ratio fluorescence slope, 10–20 s after thallium; 3,700 tested, 46% active; shares compounds with Cl transport mod; AID 1716, 2009; thallium flux rate (normalised fluorescence) at 10 µM;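 active = thallium flux rate significantly above the same plate's solvent-only control wells, beyond their mean plus 3 SD; inconclusive = the two replicate wells gave conflicting results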
KCC2 ouabain: KCC2 inhibitors and activators, ouabain retest, confirmation, HEK-KCC2 cells; shares compounds with Cl transport mod; HEK293-KCC2, thallium flux FluoZin2 fluorescence; bidirectional: low = inhibitor, high = activator; 3,700 tested, 48% active; raw Tl+ flux slope (below DMSO = inhibition, above = activation) at 10 µM;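 active = thallium flux slope beyond 3 SD from same-plate DMSO control mean in most replicates, usually higher, sometimes lower; inconclusive = repeat tests gave conflicting results; inactive = no significant difference from controls in most replicates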;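 note: slope of initial-normalized fluorescence between seconds 10 and 20 after thallium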
HEK293 Tl flux2: native HEK Tl+ uptake effects, second counter-screen – HEK cells, counterscreen 2, counter-screen for KCC2 modulator project, confirmation | 3,700 tested, 33% active | AID 1718, 2009 | HEK293 parental, thallium flux FluoZin-2 fluorescence slope | thallium flux slope at 10 µM | shares compounds with Cl transport mod;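 active = thallium flux slope above the same plate's solvent-control mean plus 3 SD in both duplicate wells; inconclusive = duplicate wells that disagreed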;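 note: run without ouabain in cells lacking the KCC2 cotransporter; slope of fluorescence scaled to its starting value between 10 and 20 s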
* hit, by the source's call; ? = inconclusive; . = no result shown. In the library only some 5.1% were active in any assay of this set; here they are far more common.

SMILES | Cl transport mod | S1P4 ag | ROMK primary | RAM inhibit | S1P3 antagonist | S1P4 antagonist | KCC2 sec1 | KCC2 bumet counter | KCC2 sec2 | HEK293 Tl flux | KCC2 ouabain | HEK293 Tl flux2
CCOC(=O)CSc1nnc(CSc2nc3sc4c(c3c(=O)[nH]2)CCC4)n1-c1ccccc1 | -1.7 | 3 | -0.16 | 1 | . | -13 | . | . | . | . | . | .
Cc1ccc(Nc2nnc(SCC(=O)Nc3cccc(S(=O)(=O)NC4=NCCCCC4)c3)s2)c(C)c1 | 1.3 | 1 | -1.4 | 6 | -13 | -15 | 0.0072 | 0.0048 | 0.03 | 0.0052* | 0.017* | 0.009
O=C1NC2(CCc3ccccc32)C(=O)N1CCOc1ccc(Cl)cc1 (stereo unspecified) | -1.5 | 0 | -0.0033 | 1 | . | 13 | . | . | . | . | . | .
N#Cc1nc(-c2ccco2)oc1N1CCC(Cc2ccccc2)CC1 | . | 1 | -0.71 | 9.7* | . | -5 | 0.0067 | 0.0048 | 0.025* | 0.007 | ? | 0.011
COc1ccc(C(=O)NN(C)c2nc(-c3ccccc3)nnc2C(F)(F)F)cc1 | . | -2 | -0.2 | 1 | . | -5 | . | . | . | . | . | .
Cc1nn(-c2ccccc2)c2nc(C(Cl)(Cl)Cl)[nH]c(=O)c12 | 91* | 0 | . | . | -8 | -9 | 0.0064 | 0.071* | ? | 0.064* | 0.065* | 0.05*
O=C(CSCc1ccc(Br)cc1)Nc1ccc(S(=O)(=O)N2CCOCC2)cc1 | . | 1 | -0.65 | 1 | . | -6 | . | . | . | . | . | .
CCCn1c(N)c(C(=O)CSc2nc3ccccc3c(=O)n2Cc2ccccc2)c(=O)[nH]c1=O | 40* | 0 | -0.011 | 4 | -9 | 2 | 0.016* | 0.08* | 0.028 | 0.026* | 0.054* | 0.012*
O=C(Cc1ccc(Cl)cc1)NNC(=S)NC(=O)c1cccs1 | 29* | 2 | . | . | -13 | 8 | 0.0084 | 0.045* | 0.037* | 0.034* | 0.037* | 0.027*
Cn1c(=O)n(Cc2ccco2)c(=N)c2c3c(sc21)CCC3 | -1.4 | -1 | -0.046 | 3 | -16 | 0 | . | . | . | . | . | .
O=C1c2nccnc2C(=O)N1c1ccc(C(F)(F)F)cc1 | 0.55 | 0 | 0.71 | 1 | -10 | -18 | . | . | . | . | . | .
CCOC(=O)C1=C(C)N(c2ccc(C)cc2)C(=O)/C1=C\c1ccc(O)c(OC)c1 | 0.41 | 0 | . | . | -13 | 15 | . | . | . | . | . | .
Cc1ccc(SCC(=O)OCn2nnc3ccccc3c2=O)cc1C | 0.19 | 1 | 0.31 | 0 | 6 | 4 | . | . | . | . | . | .
O=C(CCNS(=O)(=O)c1cccc2nonc12)NCCc1ccc(Cl)cc1 | -3.6* | 0 | . | 6 | . | -3 | ? | 0.0059 | 0.032 | 0.0069 | 0.017* | 0.0095
O=C(NCCc1ccccc1)C1CCC(CNS(=O)(=O)c2cccc3cccnc23)CC1 (stereo unspecified) | -1.1 | 1 | 0.098 | . | -2 | -6 | . | . | . | . | . | .
Cc1ccc(NC(=S)NCC(C)CSc2ccc(Cl)cc2)cc1 (stereo unspecified) | 0.0041 | -1 | -0.37 | 2 | 1 | 13 | . | . | . | . | . | .
FC(F)(F)c1ccc2c(c1)N1CCCC1CN2 (stereo unspecified) | . | 2 | -0.029 | 2 | -32 | -23 | . | . | . | . | . | .
Cc1nnc(SCC(=O)N2CCN(C(=O)c3ccco3)CC2)n1-c1ccccc1 | 0.87 | 0 | -1.2 | 1 | -9 | -12 | . | . | . | . | . | .
S=c1[nH]nc(COc2ccc(Cl)cc2)o1 | -6.1* | 3 | . | -1 | 4 | -20 | 0.0072 | ? | 0.022* | 0.0081 | ? | 0.011
CCc1cc2c(SCC(=O)C(C#N)=C3N(C)c4ccccc4N3C)ncnc2s1 | . | 2 | -1.2 | 9.0* | -6 | -11 | 0.0079 | 0.0095* | 0.03 | 0.007 | 0.015 | 0.0098
CCC(=O)Nc1ccc(NC(=O)c2ccco2)cc1 | . | -1 | 0.08 | 3 | . | 3 | 0.01 | 0.0094* | 0.034 | 0.009* | 0.023 | ?
C(=N\Nc1nc(-c2ccccc2)cs1)/c1cccnc1 | -3.6* | 1 | . | 0 | . | 7 | 0.0056 | 0.0051 | 0.025* | 0.0072 | 0.016* | 0.01
Cc1cccc(NC(=S)NNC(=O)c2ccccc2OC(F)F)c1 | 13* | -2 | -0.01 | 1 | . | -12 | 0.0091 | 0.026* | 0.03 | 0.012* | ? | 0.011*
O=C(COC(=O)c1cc(-c2cccs2)nn1-c1ccccc1)Nc1ccc(Cl)c([N+](=O)[O-])c1 | 0.32 | 2 | 0.5 | 2 | 0 | -17 | . | . | . | . | . | .
O=C(NC(=S)Nc1ccc2c(c1)OCCO2)c1ccccc1F | 25* | 0 | -0.49 | 1 | -2 | 25 | 0.0074 | 0.039* | 0.042* | 0.021* | 0.038* | 0.026*
Cc1ccc(/C=C/C(=O)c2ccccc(=O)c2O)c(C)c1 | 68* | 0 | -0.77 | 2 | -11 | -4 | 0.013* | 0.088* | 0.04* | 0.056* | 0.073* | 0.02*
CCN1C/C(=C/c2ccc(N3CCOCC3)cc2)C(=O)/C(=C/c2ccc(N3CCOCC3)cc2)C1 | -5.4* | -1 | . | 1 | 5 | -1 | 0.0036* | 0.0016* | 0.03* | ? | 0.0089* | 0.011
C=C(C)C1Cc2nc(N)nc(C)c2C1 (stereo unspecified) | . | -1 | 1.3 | 0 | -14 | -26 | . | . | . | . | . | .

From PubChem BioAssay
